Inconclusive results are not listed. Unmarked numbers belong to inactive results. Activity calls are given as the source filed them. The call rests on the fitted dose curve; in most records, active means well fitted activation curve with a large enough effect in the signal ratio in the repeat runs (not every such curve was filed as active); inconclusive means weak or mixed curves, or effect the other way; inactive means flat fitted curve, though single readings scatter; the % refers to the signal ratio.
On the % scale 0 is the no-effect control and ±100 the full control effect.

The assay in a line: qHTS assay to identify small molecule agonists of the endoplasmic reticulum stress response signaling pathway (AID 1159516). To be noted: ESRE-bla HeLa, ER stress beta-lactamase reporter, 5 h; series mostly up to 61 µM. An excerpt: National Center for Advancing Translational Sciences [NCATS]
NIH Chemical Genomics Center [NCGC]
U.S. Environmental Protection Agency [EPA]
National Institutes of Environmental Health Sciences [NIEHS]
National Toxicology Program [NTP]
U.S. Food and Drug Administration [FDA]
Endoplasmic Reticulum (ER) plays an important role in cellular signaling, protein folding/maturation, stress response, lipid biosynthesis, calcium storage and release etc. Under stress conditions, proteins in ER misfold or unfold, and leading to the expression of ER stress responsive genes. ER stress has been associated with a variety of pathophysiological conditions such as cancer, inflammation, neurodegenerative diseases, diabetes, ischemic heart disease etc. To identify the compounds that induce ER stress response, an ER stress reporter cell line, CellSensor ESRE-bla HeLa (Life Technologies, Carlsbad, CA) containing a beta-lactamase reporter gene under control of the Endoplasmic reticulum Stress Response Element (ESRE) was used to screen Tox21 10K compound library.
Tox21 Assay Protocol Summary:
ESRE-bla HeLa cells were dispensed at 1,500 cells/6 uL of assay medium per well into black wall/clear-bottom 1536-well plates using a Multidrop Combi (ThermoFisher Scientific, Waltham, MA) dispenser. After the assay plates were incubated at 37 C and 5% CO2 for an overnight, 23 nL of compounds dissolved in DMSO, positive controls or DMSO only was transferred to the assay plate by a Pintool station (Kalypsys, San Diego, CA). The assay plates were incubated at 37 C and 5% CO2 for 5 hr. One uL of LiveBLAzer B/G FRET substrate (Life Technologies) was added using a Flying Reagent Dispenser (Aurora Discovery, San Diego, CA) and the plates were incubated at room temperature for 2 hr. Fluorescence intensity (405 nm excitation, 460 nm and 530 nm emissions) was measured using an Envision plate reader (PerkinElmer, Shelton, CT).
Turning to `CCCCCCCCCCCCCCCC(=O)NCCO`, the molecule was classed as inactive.

As to `CC(=O)OC(C)c1ccccc1` (stereo not given), the outcome was inactive.

Turning to `O=C(CN1CCN(Cc2ccc3c(c2)OCO3)CC1)N1c2ccccc2Sc2ccccc21`, the result was inactive.

Regarding `CCC(=O)c1ccc(O)cc1`, the result was inactive.

Turning to `O=S1(=O)CCCC1`, the molecule was called inactive.

Regarding `C=CCOc1c(Br)cc(Br)cc1Br`, the result was inactive.

On to `CCCCC[Si](OCC)(OCC)OCC`, for which the outcome was inactive.

For `C=CCCCCCCCCCCC`, the activation was -5.43% [at 6.95 µM].

As for `O=C(c1ccc2c(c1)C(=O)OC2=O)c1ccc2c(c1)C(=O)OC2=O`, the molecule was classed as inactive.

As to `CCCOC(=O)CCCCC(=O)OCCC`, the outcome was inactive.

For the molecule `CC(CC(=O)O)CC(C)(C)C` (stereo not given), the molecule was called inactive.

For the molecule `Cc1oc(=O)oc1CN1CCN(c2cc3c(cc2F)c(=O)c(C(=O)O)c2n3C(C)S2)CC1` (stereo not given), the molecule was classed as inactive.

On to `CCOC(=O)C(C)(C)C`, for which the outcome was inactive.

Take `Cc1nc2n(c(=O)c1CCN1CCC(C(=O)c3ccc(F)cc3)CC1)CCS2`: the molecule was classed as inactive.

As for `CCCCC/C=C/CC(=O)OC`, the molecule was called inactive.

For `CC(=O)c1ccc2c(c1)CCCC2`, the result was inactive.

Turning to `C=CCOc1c(Br)cc(C(C)(C)c2cc(Br)c(OCC=C)c(Br)c2)cc1Br`, the outcome was inactive.

Consider `CC(C)COC(=O)CCCCC(=O)OCC(C)C`, for which the outcome was inactive.

For `Cn1c(=O)c2c(ncn2CC2OCCO2)n(C)c1=O`, the outcome was inactive.

Consider `CCCCC(=O)N(C)C`, for which the result was inactive.

Turning to `CC(C)COC(=O)CC(C(=O)OCC(C)C)S(=O)(=O)O` (stereo not given), the outcome was inactive.

As for `Nc1ccc(S(=O)(=O)NC(=O)c2ccccc2)cc1`, the molecule was called inactive.

As to `O=C(O)Cc1cccc(-c2cc(CCCCCCc3ccc(O[C@H]4O[C@H](CO)[C@@H](O)[C@H](O)[C@@H]4O)c(-c4cccc(CC(=O)O)c4)c3)ccc2O[C@H]2O[C@H](CO)[C@@H](O)[C@H](O)[C@@H]2O)c1`, the activation was 1.35% [at 0.628 µM].

For `Nc1ccc(C(=O)OCC(O)CO)cc1` (stereo not given), the molecule was called inactive.

For `CC(=O)Nc1ncc([N+](=O)[O-])s1`, the outcome was inactive.

As to `CO/N=C(/C(=O)N[C@@H]1C(=O)N2C(C(=O)O)=C(Cn3nnc(C)n3)CS[C@H]12)c1csc(N)n1`, the outcome was inactive.

Regarding `CC(=O)OC(C)(C)Cc1ccccc1`, the outcome was inactive.

For `O=C(/C=C/c1ccccc1)NCCO`, the molecule was called inactive.

Take `Cc1cc(C)cc([N+](=O)[O-])c1`: the molecule was called inactive.

Consider `CC(=O)OC[C@H]1O[C@@H](OC(C)=O)[C@H](OC(C)=O)[C@@H]1OC(C)=O`, for which the molecule was called inactive.

In the case of `NC(=O)C1(N2CCCCC2)CCN(CCCC(=O)c2ccc(F)cc2)CC1`, the call was inactive.

In the case of `CC(C)CCC(=O)CCC(C)C`, the molecule was called inactive.

Consider `CCN(CC)C(=O)C1CN2CCc3cc(OC)c(OC)cc3C2CC1OC(C)=O` (stereo not given), for which the molecule was called inactive.

Consider `Cc1c(C(C)C)c(=O)n(-c2ccccc2)n1C`, for which the molecule was classed as inactive.

`CC(C)(C)c1ccc(C=O)cc1`: the outcome was inactive.

With `C[CH2][Ge]([Cl])([CH2]C)[CH2]C`, the molecule was classed as inactive.

With `COc1ccc(/C=N/NC(=O)c2ccncc2)cc1OC`, the outcome was inactive.

Regarding `SCCSCCS`, the result was inactive.

Consider `CCN(CCO)c1cccc(C)c1`, for which the call was inactive.

As to `COCC(=O)Nc1c(I)c(C(=O)NCC(O)CO)c(I)c(C(=O)N(C)CC(O)CO)c1I` (stereo not given), the molecule was classed as inactive.

Values taken from PubChem BioAssay (Tox21).
